The values that follow come from PubChem BioAssay (NCATS).

Each structure is given as a SMILES string. Values without a mark were called inactive. Records with an inconclusive call do not appear. The source made the active and inactive calls. Unless noted, calls come from the whole dose curve; as a rule, active = well fitted curve in the direction sought with a large enough effect; inconclusive = small, poorly fitted or top-dose-only effect, or another doubt; inactive = no such curve, though single readings can be large; an effect the other way counts as inactive or inconclusive.

Assay [1] in a line: Validation of Assay for Modulators of Lamin A Splicing (AID 1459; active = well fitted curve in the direction sought with a large enough effect in the signal ratio; the % refers to the signal ratio;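 note: cells exposed to compound for two days before reading; 0% is about no effect; ratio rise marks activators and ratio drop marks inhibitors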). Put shortly:
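HeLa S3 lamin A-EGFP/DsRed2 stable clone, 600 cells/well, Opti-MEM 2% FBS; compounds by pin tool; 48 hrs, 37 °C/5% CO2; Acumen 488 nm scan, objects 10-100 um; GFP/RFP intensity ratio.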

In assay [2] the target is DNA repair nuclease/redox regulator APEX1 (Homo sapiens) (UniProt P27695). Nature of the assay: qHTS Validation Assay for Inhibitors of the Human Apurinic/apyrimidinic Endonuclease 1 (APE1) (AID 1705;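 note: TAMRA fluorescence gain over two minutes as APE1 cuts a quenched THF abasic duplex; series mostly up to about 57 µM; % is set by controls: 0 for no effect and ±100 for the full control effect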). Put shortly:
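qHTS, 1536-well. APE1 + cpd 15 min RT → 50 nM TAMRA/BHQ-2 THF-abasic dsDNA substrate → kinetic fluorescence, 3 reads/60 s; delta(read3−read1) = reaction progress. No-enzyme buffer = negative control.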
In general terms: qHTS replaces the single test concentration by a dilution series.

Assay [3] is described as follows: Counterscreen for APE1 Inhibitors: Fluorescent Dye Displacement Validation Assay (AID 1707).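 Note: plate controls were ThO with dsDNA and no compound for no effect and ThO without dsDNA for full effect.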 The procedure, abridged: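 Counterscreen flags promiscuous DNA binders: compounds displacing ThO from duplex DNA (abasic THF site, 50 nM) reduce 540 nm emission (480 nm excitation). ThO 250 nM final; Tris-HCl pH 7.5 with NaCl, MgCl2 and Tween-20.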
In general terms: The purpose of a counterscreen is to sort out artefacts and off-target activity.

Assay [4] is described as follows: qHTS for differential inhibitors of proliferation of Plasmodium falciparum line 7G8 (AID 1815).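 Note: potency is the fitted concentration of half-maximal effect; parasite growth measured after three days of incubation.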
Assay [5] can be described thus: qHTS for differential inhibitors of proliferation of Plasmodium falciparum line GB4 (AID 1816).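 Note: potency is the fitted concentration of half-maximal effect; parasite growth measured after 72 h incubation.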 The note with it: Potency: Plasmodium falciparum GB4 proliferation inhibition.
Assay [6] is described as follows: qHTS for differential inhibitors of proliferation of Plasmodium falciparum line 3D7 (AID 1876). Note: potency is the fitted concentration of half-maximal effect.
Assay [7] can be described thus: qHTS for differential inhibitors of proliferation of Plasmodium falciparum line D10 (AID 1877).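 Note: potency is the fitted concentration of half-maximal effect; parasites grown with compound for 72 h before DNA staining.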
Assay [8] can be described thus: qHTS for differential inhibitors of proliferation of Plasmodium falciparum line Dd2 (AID 1882). Note: potency is the fitted concentration of half-maximal effect; nearly all actives have a fitted effect of over 65% in size. The note with it: Potency: Plasmodium falciparum Dd2 proliferation inhibition. The procedure, abridged:
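SYBR Green DNA fluorescence (ex 485, em 535 nm) after overnight lysis quantifies parasite growth; compound exposure lasted 72 h at 37 C on infected red cells at 2.5% hematocrit, 0.3% parasitemia (final). Artemisinin 0.29 uM and vehicle wells define normalization.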

The nature of assay [9]: qHTS for differential inhibitors of proliferation of Plasmodium falciparum line W2 (AID 1883).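 Note: potency is the fitted concentration of half-maximal effect; parasites grown with compound for 72 h before lysis and staining.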 The note with it: Potency: Plasmodium falciparum W2 proliferation inhibition.
Assay [10] is described as follows: qHTS for differential inhibitors of proliferation of Plasmodium falciparum line HB3 (AID 1886).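 Note: potency is the fitted concentration of half-maximal effect; parasites grown with compound for 72 h before SYBR Green readout.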 The note with it: Potency: Plasmodium falciparum HB3 proliferation inhibition.
Assay [11] in a line: qHTS Assay for Modulators of Human Peripheral Myelin Protein 22 (PMP22) Expression/Activity (AID 1967; active = well fitted curve in the direction sought with a large enough effect in the signal ratio; the % refers to the signal ratio;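 note: 0% = untreated cells and 100% end not stated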). Put shortly:
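Luminescence ratio of Pmp22 promoter-driven green luciferase to EF-alpha-driven red luciferase, in engineered mouse MSC80 Schwann cells, served as read-out. Compounds were incubated 24h; untreated cells defined 0% Activity; curves were classified by r2, magnitude and activity.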

Assay [12] addresses Ferritin light chain (Equus caballus) (UniProt P02791). Description: qHTS Validation Assay for Identification of Novel General Anesthetics (AID 2323). Note: series mostly up to about 77 µM; % is set by controls: 0 for no effect and ±100 for the full control effect. Put shortly: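 Fluorescence at 535 nm (excitation 380 nm) reported loss of 1-AMA binding to horse-spleen apoferritin (10 uM) in PBS with 50% saturated 1-aminoanthracene, after 10 min room-temperature incubation with compound; values from Hill fits of normalized response.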

Assay [13] concerns the target ATP-dependent DNA helicase Q1 (Homo sapiens) (UniProt P46063). Nature of the assay: qHTS Validation Assay for Inhibitors of RecQ-Like Dna Helicase 1 (RECQ1) (AID 2353).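 Note: plate controls were DMSO vehicle for no effect and enzyme-free control for full effect.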 Put shortly:
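RECQ1T1 50 nM; forked duplex (20 bp + 30-nt ss tails) 200 nM, ATP 2 mM final; pH 8.0, 2 mM MgCl2, 2.5 ug/ml poly(dI-dC); 15 min compound preincubation; discontinuous kinetic read over 2 h at RT.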

The nature of assay [14]: Validation screen for small molecules that induce DNA re-replication in MCF 10A normal breast cells (AID 463097). Note: 0% is about no effect; nearly all actives have a fitted effect of over 60% in size. Put shortly: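 Image-based qHTS: normal breast cells are incubated with compound for 48 hr, stained with Hoechst, and scanned for total nuclear fluorescence. Compounds raising the fraction of nuclei with elevated DNA content count as re-replication inducers.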

Assay [15] has as its target M-phase phosphoprotein 8 (Homo sapiens) (UniProt Q99549). Description: qHTS Validation Assay for Inhibitors for MPP8 Chromodomain Interactions with Methylated Histone Tails (AID 488949).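 Note: 50 nM MPP8 with 50 nM peptide preformed then compounds added for 30 min; AlphaScreen signal from MPP8 chromodomain bound to biotinylated H3K9me3 peptide; top concentration of the series differs between compounds; % is set by controls: 0 for no effect and ±100 for the full control effect; nearly all actives have a fitted effect of over 55% in size.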 The procedure, abridged:
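50 nM MPP8 + 50 nM b-H3K9me3 peptide, PBS pH 7.4/0.01% Tween-20, 30 min RT; + cpd 30 min RT; + AlphaScreen donor/Ni-chelate acceptor beads 10 ug/mL final, 30 min dark; luminescence read.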

Assay [16] addresses Transient receptor potential cation channel subfamily V member 1 (Homo sapiens) (UniProt Q8NER1). Nature of the assay: HTS Assay for Compounds that Act as Enhancers of the Vanilloid Receptor 1 (AID 488979). Note: 0% is about no effect. The procedure, abridged: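 Calcium influx kinetics via Fluo-8 (480/520 nm) in TRPV1-expressing cells, 2000/well cultured overnight at 35.5C. Compound-alone read 3 min (agonist phase), followed by EC20 capsaicin challenge for 2 min (enhancer phase).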

Assay [17] has as its target Thyrotropin-releasing hormone receptor (Homo sapiens) (UniProt P34981). Nature of the assay: qHTS for Small Molecule Agonists and Allosteric Enhancers of Human TRH Receptor: Validation Screen for Agonists (AID 493127;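 active = calcium activation more than 3 SD above the typical response in the agonist read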;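 note: intracellular calcium rise by fluo-8 fluorescence before TRH EC20 addition; 0% is about no effect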). The note with it: TRH receptor agonist cell assay; at 2 µM; active compounds read high. Put shortly: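 Compounds are added by online pintool to dye-loaded TRHR cells while fluorescence is recorded every second. A rise in calcium signal during the agonist read marks activation; a later 10 nM TRH addition (EC20) serves the separate enhancer mode.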

Assay [18] concerns the target Galactokinase (Homo sapiens) (UniProt P51570). Description: qHTS Validation Assay for Inhibitors of Human Galactokinase (GALK) (AID 493189). Note: 0% is about no effect. Put shortly: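 5 nM GALK / 100 uM galactose / 35 uM ATP, 20 mM HEPES pH8.0, 5 mM MgCl2, 60 mM NaCl, 1 mM DTT, 0.01% BSA (final). RT 1 h; Kinase-Glo Plus luminescence.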
A short description of assay [19]: Validation screen for small molecules that induce DNA re-replication in SW480 colon adenocarcinoma cells (AID 504364). Note: 0% is about no effect. The procedure, abridged: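 Image-based qHTS: compounds were incubated with SW480 cells for 48 hr, nuclei stained with Hoechst, and per-nucleus fluorescence intensity scanned to flag cells with excess DNA content.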

Sequence of Ferritin light chain (Equus caballus) (P02791 2-175 limits assumed): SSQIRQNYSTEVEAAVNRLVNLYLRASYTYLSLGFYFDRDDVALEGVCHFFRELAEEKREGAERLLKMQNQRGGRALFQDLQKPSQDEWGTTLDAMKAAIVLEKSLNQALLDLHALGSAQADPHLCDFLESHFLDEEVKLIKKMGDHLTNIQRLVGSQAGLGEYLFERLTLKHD
Sequence of DNA repair nuclease/redox regulator APEX1 (Homo sapiens) (P27695 whole entry, looked up): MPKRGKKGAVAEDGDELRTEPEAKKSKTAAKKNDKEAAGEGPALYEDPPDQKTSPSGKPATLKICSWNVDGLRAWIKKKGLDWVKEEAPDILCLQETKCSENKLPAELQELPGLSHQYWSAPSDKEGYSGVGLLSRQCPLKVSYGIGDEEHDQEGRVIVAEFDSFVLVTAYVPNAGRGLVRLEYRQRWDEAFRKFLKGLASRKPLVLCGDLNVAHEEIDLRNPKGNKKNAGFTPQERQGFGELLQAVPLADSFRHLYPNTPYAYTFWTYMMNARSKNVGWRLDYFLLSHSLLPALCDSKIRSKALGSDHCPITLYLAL
Sequence of Galactokinase (Homo sapiens) (P51570 whole entry, looked up): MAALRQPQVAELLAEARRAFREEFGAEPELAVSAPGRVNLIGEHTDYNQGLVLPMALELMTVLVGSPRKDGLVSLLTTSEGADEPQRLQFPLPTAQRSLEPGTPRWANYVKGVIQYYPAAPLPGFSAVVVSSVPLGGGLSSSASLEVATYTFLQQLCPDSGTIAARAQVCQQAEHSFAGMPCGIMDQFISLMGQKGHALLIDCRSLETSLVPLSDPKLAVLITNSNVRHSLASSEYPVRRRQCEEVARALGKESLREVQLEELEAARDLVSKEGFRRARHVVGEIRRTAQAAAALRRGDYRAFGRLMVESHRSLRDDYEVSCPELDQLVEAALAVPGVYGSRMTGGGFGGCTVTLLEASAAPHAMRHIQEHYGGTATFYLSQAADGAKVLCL
Sequence of Thyrotropin-releasing hormone receptor (Homo sapiens) (P34981 whole entry, looked up): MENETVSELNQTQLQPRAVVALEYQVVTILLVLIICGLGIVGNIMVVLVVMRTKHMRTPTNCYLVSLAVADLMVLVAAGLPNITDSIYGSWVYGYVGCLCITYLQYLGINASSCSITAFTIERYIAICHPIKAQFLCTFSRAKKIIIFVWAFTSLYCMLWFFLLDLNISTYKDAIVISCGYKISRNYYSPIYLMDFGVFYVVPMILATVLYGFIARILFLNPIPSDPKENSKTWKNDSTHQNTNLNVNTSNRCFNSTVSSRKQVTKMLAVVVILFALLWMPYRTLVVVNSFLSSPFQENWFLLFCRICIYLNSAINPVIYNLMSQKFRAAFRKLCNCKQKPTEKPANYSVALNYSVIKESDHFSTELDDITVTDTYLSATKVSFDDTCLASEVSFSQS
Sequence of M-phase phosphoprotein 8 (Homo sapiens) (Q99549 whole entry, looked up): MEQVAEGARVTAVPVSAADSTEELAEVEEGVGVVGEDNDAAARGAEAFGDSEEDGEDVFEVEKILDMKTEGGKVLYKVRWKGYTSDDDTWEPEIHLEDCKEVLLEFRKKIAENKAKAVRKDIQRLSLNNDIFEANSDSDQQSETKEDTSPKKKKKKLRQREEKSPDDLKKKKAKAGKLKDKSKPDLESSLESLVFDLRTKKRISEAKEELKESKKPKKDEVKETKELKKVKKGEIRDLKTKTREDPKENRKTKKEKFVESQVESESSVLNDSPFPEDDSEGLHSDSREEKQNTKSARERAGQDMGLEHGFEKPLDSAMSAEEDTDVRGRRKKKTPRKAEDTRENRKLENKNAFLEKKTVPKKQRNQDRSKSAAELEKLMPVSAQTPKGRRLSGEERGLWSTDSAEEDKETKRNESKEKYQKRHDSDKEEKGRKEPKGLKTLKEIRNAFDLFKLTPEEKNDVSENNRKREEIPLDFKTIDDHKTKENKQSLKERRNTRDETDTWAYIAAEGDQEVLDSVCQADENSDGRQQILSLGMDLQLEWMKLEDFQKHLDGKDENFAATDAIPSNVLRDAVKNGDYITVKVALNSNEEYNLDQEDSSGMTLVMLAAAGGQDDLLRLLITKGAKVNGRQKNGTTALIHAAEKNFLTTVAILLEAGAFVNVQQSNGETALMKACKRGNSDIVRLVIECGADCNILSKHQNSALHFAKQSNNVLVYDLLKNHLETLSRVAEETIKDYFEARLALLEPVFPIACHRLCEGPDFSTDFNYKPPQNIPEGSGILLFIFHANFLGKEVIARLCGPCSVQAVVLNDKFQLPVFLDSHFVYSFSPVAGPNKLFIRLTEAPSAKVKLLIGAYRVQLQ
Sequence of ATP-dependent DNA helicase Q1 (Homo sapiens) (P46063 whole entry, looked up): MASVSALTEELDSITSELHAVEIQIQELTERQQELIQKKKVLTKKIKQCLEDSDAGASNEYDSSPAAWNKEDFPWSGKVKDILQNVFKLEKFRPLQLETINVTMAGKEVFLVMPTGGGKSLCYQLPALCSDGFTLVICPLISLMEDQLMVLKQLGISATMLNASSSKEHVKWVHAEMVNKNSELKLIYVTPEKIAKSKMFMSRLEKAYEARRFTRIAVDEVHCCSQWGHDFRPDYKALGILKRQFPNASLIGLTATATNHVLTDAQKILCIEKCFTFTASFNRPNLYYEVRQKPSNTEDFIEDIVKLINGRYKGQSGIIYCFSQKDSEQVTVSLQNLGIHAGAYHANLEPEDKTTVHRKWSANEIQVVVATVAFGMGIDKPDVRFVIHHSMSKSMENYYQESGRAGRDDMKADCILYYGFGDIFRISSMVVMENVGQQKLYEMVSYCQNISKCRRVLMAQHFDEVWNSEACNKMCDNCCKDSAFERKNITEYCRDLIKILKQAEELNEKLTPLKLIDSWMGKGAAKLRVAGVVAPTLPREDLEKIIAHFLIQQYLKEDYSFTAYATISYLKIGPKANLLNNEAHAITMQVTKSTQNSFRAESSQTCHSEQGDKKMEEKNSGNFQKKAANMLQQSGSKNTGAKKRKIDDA
Sequence of Transient receptor potential cation channel subfamily V member 1 (Homo sapiens) (Q8NER1 whole entry, looked up): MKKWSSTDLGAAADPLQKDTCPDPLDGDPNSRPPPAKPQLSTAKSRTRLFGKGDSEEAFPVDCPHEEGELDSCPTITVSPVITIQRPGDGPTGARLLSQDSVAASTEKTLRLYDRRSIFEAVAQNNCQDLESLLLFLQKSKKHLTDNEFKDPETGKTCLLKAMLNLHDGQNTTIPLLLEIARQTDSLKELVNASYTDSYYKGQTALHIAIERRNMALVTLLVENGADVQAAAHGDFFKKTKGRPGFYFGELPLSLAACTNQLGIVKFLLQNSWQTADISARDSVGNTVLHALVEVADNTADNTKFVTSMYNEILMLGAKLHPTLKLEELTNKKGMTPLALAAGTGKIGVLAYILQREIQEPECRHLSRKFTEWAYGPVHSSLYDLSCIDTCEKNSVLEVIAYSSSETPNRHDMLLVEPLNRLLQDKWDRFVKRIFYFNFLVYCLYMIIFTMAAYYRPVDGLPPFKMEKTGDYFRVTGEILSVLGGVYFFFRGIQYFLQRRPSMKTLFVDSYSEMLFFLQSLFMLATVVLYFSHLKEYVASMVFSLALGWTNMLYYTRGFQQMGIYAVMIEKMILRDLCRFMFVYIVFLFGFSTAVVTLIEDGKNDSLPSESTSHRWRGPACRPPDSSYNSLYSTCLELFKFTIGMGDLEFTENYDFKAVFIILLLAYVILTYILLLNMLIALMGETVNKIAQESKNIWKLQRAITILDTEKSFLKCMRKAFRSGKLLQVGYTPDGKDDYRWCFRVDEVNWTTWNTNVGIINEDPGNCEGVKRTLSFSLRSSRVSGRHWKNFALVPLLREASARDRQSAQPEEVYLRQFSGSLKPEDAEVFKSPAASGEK

On to `CN1CCc2cc(Cl)c(O)cc2C(c2ccccc2)C1` (centres undefined), for which the result in assay [1], in assay [11], in assay [12], in assay [14], in [16] and in assay [18] was inactive. Moreover, the result in assay [19] was inactive. In addition, the Potency result in assay [2], in assay [3], in assay [13] and in assay [15] was “inactive” each time. For the same compound, the Potency in [4] is 7.94 µM (active); in assay [5], 11.2 µM (active); in assay [6], 11.2 µM (active); in assay [7] it was 12.6 µM (active); in [8] it was 8.91 µM (active); in [9], 4.47 µM (active). Besides, the Potency in assay [10] is 12.6 µM (active). For the same compound, the activation in assay [17] was 1.12%.
